Source: paper PMC12215968

The substances below were run against CCT7 (UniProt Q99832) (assay: cross-linking mass spectrometry). Conditions: TSTO, in cells.
CCT7, sequence (Q99832 whole entry): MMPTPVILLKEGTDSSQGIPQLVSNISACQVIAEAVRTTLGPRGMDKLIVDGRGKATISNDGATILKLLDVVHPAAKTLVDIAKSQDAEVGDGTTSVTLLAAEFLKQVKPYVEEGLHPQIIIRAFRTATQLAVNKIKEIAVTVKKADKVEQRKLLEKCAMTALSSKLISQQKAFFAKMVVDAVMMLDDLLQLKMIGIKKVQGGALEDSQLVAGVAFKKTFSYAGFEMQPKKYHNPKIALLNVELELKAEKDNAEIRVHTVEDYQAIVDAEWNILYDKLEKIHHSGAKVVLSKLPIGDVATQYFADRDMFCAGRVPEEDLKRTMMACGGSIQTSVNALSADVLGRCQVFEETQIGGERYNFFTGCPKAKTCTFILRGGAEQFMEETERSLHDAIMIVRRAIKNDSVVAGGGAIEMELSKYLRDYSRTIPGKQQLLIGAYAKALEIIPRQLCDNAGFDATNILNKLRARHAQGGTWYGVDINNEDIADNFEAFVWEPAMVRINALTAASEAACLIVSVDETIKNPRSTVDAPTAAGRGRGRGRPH

CCT2, P78371, sequence (P78371 whole entry): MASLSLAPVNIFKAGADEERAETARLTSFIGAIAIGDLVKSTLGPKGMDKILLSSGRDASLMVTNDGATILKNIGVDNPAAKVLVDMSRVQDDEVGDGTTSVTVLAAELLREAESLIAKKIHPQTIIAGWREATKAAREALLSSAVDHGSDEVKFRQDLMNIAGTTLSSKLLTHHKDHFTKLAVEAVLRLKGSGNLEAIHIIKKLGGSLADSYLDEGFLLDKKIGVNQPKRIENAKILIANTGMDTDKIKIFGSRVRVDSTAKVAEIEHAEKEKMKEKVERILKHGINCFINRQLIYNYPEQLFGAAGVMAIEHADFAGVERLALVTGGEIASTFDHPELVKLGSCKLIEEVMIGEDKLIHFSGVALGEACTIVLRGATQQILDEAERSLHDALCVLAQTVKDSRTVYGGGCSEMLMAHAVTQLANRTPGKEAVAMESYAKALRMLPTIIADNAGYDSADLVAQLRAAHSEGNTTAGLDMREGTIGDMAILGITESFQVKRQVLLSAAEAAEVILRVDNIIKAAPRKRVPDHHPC
CCT5, P48643, sequence (P48643 whole entry): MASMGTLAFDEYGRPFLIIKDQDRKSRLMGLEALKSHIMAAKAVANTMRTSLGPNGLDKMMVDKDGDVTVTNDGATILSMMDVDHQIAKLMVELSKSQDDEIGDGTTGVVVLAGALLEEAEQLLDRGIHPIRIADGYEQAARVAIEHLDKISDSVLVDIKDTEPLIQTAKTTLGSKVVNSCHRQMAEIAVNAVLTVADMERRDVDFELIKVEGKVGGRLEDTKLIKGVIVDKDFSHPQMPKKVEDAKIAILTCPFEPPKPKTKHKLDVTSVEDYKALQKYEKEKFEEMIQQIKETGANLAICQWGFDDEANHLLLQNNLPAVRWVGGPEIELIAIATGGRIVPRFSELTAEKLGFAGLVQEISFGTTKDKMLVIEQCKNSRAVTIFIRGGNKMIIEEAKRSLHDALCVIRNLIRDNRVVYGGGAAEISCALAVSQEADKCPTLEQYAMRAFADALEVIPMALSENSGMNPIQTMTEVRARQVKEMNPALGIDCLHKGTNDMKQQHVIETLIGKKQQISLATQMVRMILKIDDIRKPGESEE
VBP1, P61758, sequence (P61758 whole entry): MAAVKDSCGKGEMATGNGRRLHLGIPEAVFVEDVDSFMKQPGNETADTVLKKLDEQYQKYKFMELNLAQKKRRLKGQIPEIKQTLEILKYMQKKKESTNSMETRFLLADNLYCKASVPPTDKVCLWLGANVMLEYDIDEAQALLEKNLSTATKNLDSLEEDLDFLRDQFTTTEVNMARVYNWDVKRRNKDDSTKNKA
CCT8, P50990, sequence (P50990 whole entry): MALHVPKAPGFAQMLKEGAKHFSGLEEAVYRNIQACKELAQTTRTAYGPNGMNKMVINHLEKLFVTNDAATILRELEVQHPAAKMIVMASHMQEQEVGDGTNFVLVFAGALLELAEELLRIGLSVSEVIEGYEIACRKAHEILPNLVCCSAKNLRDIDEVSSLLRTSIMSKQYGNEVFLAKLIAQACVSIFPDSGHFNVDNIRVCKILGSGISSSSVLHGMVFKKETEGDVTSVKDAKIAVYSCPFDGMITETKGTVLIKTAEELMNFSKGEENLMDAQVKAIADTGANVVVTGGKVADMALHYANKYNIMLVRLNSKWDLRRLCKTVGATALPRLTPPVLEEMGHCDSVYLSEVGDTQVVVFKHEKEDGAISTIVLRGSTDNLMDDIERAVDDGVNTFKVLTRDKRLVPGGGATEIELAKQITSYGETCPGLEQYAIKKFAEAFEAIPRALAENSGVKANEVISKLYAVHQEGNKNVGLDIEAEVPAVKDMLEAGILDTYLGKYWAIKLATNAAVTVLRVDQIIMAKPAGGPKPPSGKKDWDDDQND

Substance | cross-linked residues
CCT2, P78371 | K248 - K250
CCT8, P50990 | K270 - K280
CCT5, P48643 | K232 - K250
VBP1, P61758 | K189 - K292
